Assay outcomes: PubChem BioAssay, National Center for Advancing Translational Sciences (NCATS)
Rows were chosen to be rich in hits. Some 3.3% of all compounds tested hit in one or more screens of this group.
AmpC inh no detg = AmpC beta-lactamase inhibition without detergent; P00811; AmpC nitrocefin hydrolysis, absorbance 480 nm, 0.0001% Triton; Potency, µM (top dose mostly 57.1 µM), for the others: top-dose activity change, negative = inhibition, actives largely listed as inhibitors; 330,000 compounds, 0.52% hits; AID 485341;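 note: plate controls were no compound for no effect and no enzyme for full effect; nearly all actives have a fitted effect of over 20% in size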
Target sequence (P00811 whole entry, looked up): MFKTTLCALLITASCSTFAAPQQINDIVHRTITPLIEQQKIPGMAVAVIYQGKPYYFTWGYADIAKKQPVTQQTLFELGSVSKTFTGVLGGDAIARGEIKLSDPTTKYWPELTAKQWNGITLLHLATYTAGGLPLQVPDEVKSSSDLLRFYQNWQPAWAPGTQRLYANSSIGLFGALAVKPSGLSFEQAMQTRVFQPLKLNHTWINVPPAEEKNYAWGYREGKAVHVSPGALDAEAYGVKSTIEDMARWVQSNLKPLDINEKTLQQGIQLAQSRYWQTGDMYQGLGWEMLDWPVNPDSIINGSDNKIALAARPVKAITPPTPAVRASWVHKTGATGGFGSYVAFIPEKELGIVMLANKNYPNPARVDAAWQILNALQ
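AmpC (5.3 nM in the dispensed reagent) in 20 mM phosphate pH 7.0 with 0.01% (detergent screen) or 0.0001% Triton X-100 was preincubated with compounds for 15 min at room temperature. Nitrocefin was then added from an 800 uM solution, and hydrolysis was followed at 480 nm.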
Sm TGR inh = S. mansoni TGR enzyme inhibition; Q962Y6; purified TGR, DTNB reduction, TNB absorbance 405 nm; Potency, µM (highest dose often 114 µM), without a hit: at the highest dose activity change, negative = inhibition, hits mostly inhibitors; 360,000 compounds, 3% hits; AID 485364; note: nearly all actives have a fitted effect of over 60% in size
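First, TGR (20 nM dispensed) and NADPH were mixed with compound. Second, a 15 min room-temperature incubation followed. Third, further NADPH and then DTNB were added to start the reaction. Finally, TNB absorbance was monitored kinetically.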
AmpC inh detg = blocks E. coli AmpC beta-lactamase in detergent assay; P00811; AmpC hydrolysis of nitrocefin, absorbance 480 nm, 0.01% Triton; Potency, µM (titrated, usually from 114 µM), for inactives: at the top dose activity change, negative = inhibition, hits mostly inhibitors; 370,000 compounds, 0.041% hits; AID 485294;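 note: 0% = no-compound wells and -100% = no-enzyme wells; nearly all actives have a fitted effect of over 25% in size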
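20 mM phosphate pH 7.0 + 0.01% (detergent screen) or 0.0001% Triton X-100; 5.3 nM AmpC reagent; cpd preinc 15 min RT; nitrocefin (800 uM stock) to start; A480 q20 s × 4 min; Activity was normalised to no-enzyme and no-compound control wells.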
* hit, by the source's call; ? = inconclusive; · = not tested or not shown; [ ] = remark or other dose. Calls come from the whole dose curve; as a rule, active = well fitted curve in the direction sought with a large enough effect; inconclusive = small, poorly fitted or top-dose-only effect, or another doubt; inactive = no such curve, though single readings can be large; an effect the other way counts as inactive or inconclusive. Unless noted, % is set by controls: 0 for no effect and ±100 for the full control effect; potency is the fitted concentration of half-maximal effect.

SMILES | AmpC inh no detg | Sm TGR inh | AmpC inh detg
Cc1nn(-c2ccccc2)c(Cl)c1CN(C(=O)CCl)c1ccc(Cl)cc1 | 51.8% | 2µM* | ?
Cc1cc(C)c(S(=O)(=O)NCCSCc2ccco2)c(C)c1 | -42.9% | 12.6µM* | -10.3%
Cc1ccc(C(=O)CCNc2ccccc2)o1 | · | 25.1µM* | 0.2%
S=c1[nH]nc(-c2ccccc2Cl)n1/N=C/C=C/c1ccco1 | ? | 20µM* | -9.7%
COc1ccc(-c2cc(-c3ccc(OC)cc3)[nH]n2)cc1 | -11.2% | 8.7%[11.4 µM] | -1.3%
COc1cccc2cc(C(=O)C3=C(O)C(=O)N(c4cc(C)on4)C3c3cccs3)oc12 (configuration not stated) | -58.9% | 28.2µM* | -1.7%
CCc1ccc(C2c3c(oc4ccc(F)cc4c3=O)C(=O)N2CCc2ccc(OC)cc2)cc1 (configuration not stated) | · | -18.6% | 19.5%
O=C(c1ccc(-c2ccc([N+](=O)[O-])cc2)o1)N1CCCCCCC1 | -9.4% | 20µM* | -5.7%
COc1ccc(NC(=O)c2ccc(-c3ccc(C)c4ccccc34)o2)cc1 | -28.8% | 44.7µM* | ?
COc1cc(C2C(C(=O)OCC(C)C)=C(C)N=C3SCCC(=O)N32)ccc1OCc1ccccc1 (configuration not stated) | · | -0.5% | 2.2%
CCOC(=O)C(=CNNc1c(C)csc1C(=O)OC)C(=O)OCC | 42.5% | 56.2µM* | -2.7%
COC(=O)c1ccccc1NC(=O)Cn1c(=O)n(CCCC(=O)NCCc2ccc(OC)c(OC)c2)c(=O)c2ccccc21 | · | ? | -1.0%
CS(=O)(=O)c1ccc(Cl)c(NC(=O)CCl)c1 | -14.0% | 6.31µM* | 3.3%
Cc1cc(-c2ccc(C)c(S(=O)(=O)NC(c3cccs3)C(C)C)c2)on1 (configuration not stated) | · | -1.0% | -6.8%
CCc1ccc(NC(=O)N2CCN(Cc3cc(=O)n4nc(-c5ccccc5OC)sc4n3)CC2)cc1 | · | 1.8% | 13.3%
CCn1cc(C(=O)NCCc2ccccc2)c(=O)c2cc(S(=O)(=O)N3CCc4ccccc4C3)ccc21 | · | 1.1% | -1.8%
Cc1ccc(OCC(=O)NN=C2c3ccccc3-c3ccccc32)cc1 | -10.6% | 12.5% | ?
O=C1S/C(=C\c2ccc(N3CCOCC3)o2)C(=O)N1Cc1ccc(F)cc1 | -8.8% | 5.01µM* | 2.3%
CSc1ccc(CNC(=O)c2ccccc2NC(=O)c2nsc3ccccc23)cc1 | · | 2.3% | 21.5%
COc1ccc(OC)c(NC(=O)COC(=O)/C=C/c2ccco2)c1 | -30.9% | · | ·
CCOc1ccccc1NC(=O)N1CCC2(CC1)Oc1ccccc1C(=O)N2Cc1ccccc1F | · | 0.5% | 20.0%
COc1cc(C2C(C(=O)c3cc4ccccc4o3)=C(O)C(=O)N2CCN2CCOCC2)ccc1OCCC(C)C (configuration not stated) | 97.5% | -19.0% | 0.1%
COc1cccc(NC(=S)Nc2ccc(F)cc2)c1 | -30.1% | ? | 0.3%
CCCNC(C)C(=O)Nc1ccccc1C (configuration not stated) | -14.6% | 8.0% | -10.9%
CN(Cc1cnccn1)C(=O)C1CCC(=O)N(CCc2ccccc2)C1 (configuration not stated) | -13.8% | -0.6% | -2.1%
SMILES | AmpC inh no detg | Sm TGR inh | AmpC inh detg
CCN1CCN(C(=O)C2COc3ccccc3O2)CC1 (configuration not stated) | -15.8% | 22.4µM* | 3.7%
Oc1ccccc1-c1cc(C(F)(F)C(F)F)nc(-c2ccccc2)n1 | -11.4% | 89.1µM* | -0.2%
CCS(=O)(=O)c1ncc(Cl)c(C(=O)Nc2ccc(S(=O)(=O)N(C)c3ccccc3)cc2)n1 | 24.9% | 0.501µM* | 2.9%
O=C(NC(=S)Nc1ccccc1C(=O)O)c1cncc(Br)c1 | -30.6% | 4.0% | ?
CCOc1cc(C2CC(=O)Nc3c2c(=O)nc(SCc2cccc(Cl)c2)n3C)ccc1O (configuration not stated) | · | 0.4% | 1.9%
Cc1cc(-c2ccccc2)nc2c(Br)c(=O)[nH]n12 | -52.9% | 44.7µM* | ?
COCCCn1c(SCC(=O)NC2CCCC2)nnc1-c1ccco1 | -22.3% | 39.8µM* | 2.6%
COc1ccc(CN2CCN(Cc3ccco3)CC2)cc1 | -12.0% | -15.6% | -8.7%
NC(=O)Cn1c(=O)n(CCCCCC(=O)NCc2ccccc2)c(=O)c2sccc21 | · | 7.8% | 17.1%
COC(=O)c1ccc(CC(=O)c2c(C)cc(O)cc2O)o1 | -53.1% | 22.4µM* | ?
COC(=O)c1c(-c2ccco2)csc1NC(=O)C1CC=CCC1C(=O)O (configuration not stated) | 3.2% | 44.7µM* | 6.3%
O=C(N/N=C(\CC(=O)c1cccs1)C(F)(F)F)c1cccnc1 | -4.2% | ? | 6.5%
Cc1ccc(C(=O)NCC(c2cccs2)S(=O)(=O)c2cccs2)cc1C (configuration not stated) | · | ? | 3.2%
CCCCNc1cc(NC(C)=O)cc2cc(OC)c(OC)cc12 | 4.0% | ? | 3.2%
O=C(NCC(c1cccs1)S(=O)(=O)c1cccs1)c1ccc(Cl)cc1 (configuration not stated) | · | 25.1µM* | -0.8%
CC1CCC(C(=O)NC(C(=O)OCC(=O)c2ccc(Br)cc2)C(C)C)CC1 (configuration not stated) | · | 4.4% | 10.8%
COc1ccc(-n2cc(C(=O)N(CCN(C)C)Cc3ccccc3)c3ccccc3c2=O)cc1 | · | -8.1% | 0.1%
Cc1ccc2c(c1)c1c(c(=O)n(-c3ccccc3C)c(=O)n1Cc1cccc(F)c1)n2C | · | -0.4% | 5.0%
Cc1cc(C(=O)N2CCOCC2)n(-c2ccccc2)n1 | -2.8% | -0.2% | 9.7%
C=CCn1c(SCC(=O)NCC2CCCO2)nc2scc(-c3ccc(OC)cc3)c2c1=O (configuration not stated) | -8.4% | 1.6% | 2.4%
CCOC(=O)Cn1c(=O)oc2cc(S(=O)(=O)NCCCc3ccccc3)ccc21 | -9.2% | -13.3% | ?
COc1cc(C(=O)Oc2ccccc2/C=N/NC(=O)c2ccc(Cl)cc2Cl)cc(OC)c1OC | ? | -3.6% | 0.1%
COc1ccc(C(=O)N/C(N)=N/c2nc3ccccc3o2)cc1 | -40.4% | 5.4% | ?
COc1ccccc1NC(=O)c1ccc(NC(=O)COC(=O)c2ccc(O)cc2)cc1 | -43.8% | -3.2% | -0.6%
CCOC(=O)Nc1ccc(Oc2ccccc2)cc1 | -16.7% | 18.2% | 1.9%
SMILES | AmpC inh no detg | Sm TGR inh | AmpC inh detg
CCOc1cc(CN2CCN(c3cccc(C(F)(F)F)c3)CC2)ccc1O | 25.0% | 44.7µM* | 1.3%
Cc1ccc(C)c(Cn2c(=O)n(C(C)C)c(=O)c3oc4ccccc4c32)c1 | · | 7.5% | 0.8%
O=C(NCC(c1cccs1)S(=O)(=O)c1cccs1)c1c(F)cccc1F (configuration not stated) | · | ? | 10.6%
CC(=O)c1cc(-c2ccc(F)cc2)n(CC(=O)NCc2ccc(C)cc2)c1C | · | 14.2% | 5.6%
Cc1cccc(-c2n[nH]c(=S)n2/N=C/C=C/c2ccco2)c1 | -43.8% | 11.2µM* | -9.6%
CCN1CCN(C(=O)C2CCN(C(=O)Nc3ccccc3)CC2)CC1 | -21.4% | -33.4% | 9.1%
CCC(=O)N1CCc2cc(CNS(=O)(=O)c3ccc(CC(C)C)cc3)ccc21 | · | 9.2% | -2.1%
Cc1ccc(N(CC(=O)N/N=C/c2ccco2)S(=O)(=O)c2ccccc2)cc1 | -30.7% | 25.1µM* | 3.2%
Cc1cccc(C(=O)NC(=O)Nc2ccc(-n3nc(C(F)(F)F)cc3C(F)(F)F)cc2)c1 | · | 0.5% | -2.6%
O=C(O)c1cccnc1SC1CC(=O)N(CCc2ccccc2)C1=O (configuration not stated) | -8.2% | -31.0% | -12.9%
Cc1ccc(CCNC(=O)C2CC(c3cc(C(F)(F)F)cc(C(F)(F)F)c3)=NO2)cc1 (configuration not stated) | -5.2% | 25.7% | 1.8%
